# Laboratory results as given in PubChem BioAssay (NCI).
# Compounds without any hit were thinned out: in the full panel of roughly 79,000, 15% have a hit. Values without a mark were called inactive. Calls of active or inactive are those of the source. Rule as the data show it: active = growth inhibition above about 70%; inactive = the rest.
# Tests used:
# [1] = NCI Yeast Anticancer Drug Screen. Data for the rad50 strain (AID 155);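 also: 0% = growth of vehicle-only cultures of the same strain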; conditions: S. cerevisiae rad50 strain growth inhibition; at 50.0 µM; active compounds read high
# In short: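 Vehicle-treated cultures provide the reference for the growth inhibition reported for compound-exposed, repair-deficient yeast.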
# [2] = NCI Yeast Anticancer Drug Screen. Data for the mec2-1 strain (AID 157); conditions: S. cerevisiae mec2-1 strain, at 50.0 µM, active compounds read high
# In short: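 Yeast mec2-1 mutant treated with compound. Readout: growth inhibition vs vehicle controls.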
# [3] = NCI Yeast Anticancer Drug Screen. Data for the sgs1 mgt1 strain (AID 161);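 also: 0% = growth of cultures given vehicle only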; conditions: S. cerevisiae sgs1 mgt1 strain, at 50.0 µM, active compounds read high
# In short: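 Read-out: growth inhibition vs vehicle controls. Cells: mutant yeast strain deficient in DNA damage repair.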
# [4] = NCI Yeast Anticancer Drug Screen. Data for the cln2 rad14 strain (AID 165);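 also: 0% = growth equal to vehicle treated cultures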; conditions: S. cerevisiae cln2 rad14 strain, at 50.0 µM, active compounds read high
# In short: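 cln2 rad14 yeast strain; compound exposure; growth inhibition read vs vehicle controls.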
# [5] = NCI Yeast Anticancer Drug Screen. Data for the bub3 strain (AID 167); conditions: S. cerevisiae bub3 mutant strain, at 50.0 µM, active compounds read high
# In short: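 Mutant yeast screening strain plus compound; vehicle-treated cultures serve as the 0% inhibition reference.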
# [6] = NCI Yeast Anticancer Drug Screen. Data for the mlh1 rad18 strain (AID 175); conditions: S. cerevisiae mlh1 rad18 strain growth inhibition; at 50.0 µM; active compounds read high
# In short: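 Yeast w/ defined DNA-repair lesions; compound exposure; growth vs vehicle controls → % inhibition.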
Compound,growth inhibition [1],growth inhibition [2],growth inhibition [3],growth inhibition [4],growth inhibition [5],growth inhibition [6]
Oc1ccc(Br)cc1C(=S)N1CCOCC1,9.3%,18.4%,4.45%,3.6%,-10.1%,37.2%
CS/C(=N/N=C/c1ccc2ccccc2n1)SS/C(=N/N=C\c1ccc2ccccc2n1)SC,-8.05%,13.8%,-12.4%,-19.9%,-0.3%,-39.9%
CCOC1(OCC)C2(Cl)C(Cl)=C(Cl)C1(Cl)C1CCCC12 (configuration not stated),23.7%,3.75%,11.5%,17.1%,-12.7%,20.6%
COc1ccc(NS(=O)(=O)c2ccc(NCc3c4ccccc4nc4ccccc34)cc2)nn1,-13.3%,8.2%,17.2%,29.7%,-0.45%,18.5%
Cc1ccc(S(=O)(=O)OC2CCC(C(C)(C)C)C(Cl)C2)cc1 (configuration not stated),-8%,8.3%,3.2%,9.55%,3.35%,-6.75%
O=C(N/N=C/c1ccccc1Cl)c1ccccc1,-19.4%,-1.25%,-5.3%,-7.55%,-4.05%,-9.6%
O=C1NC(=S)N/C1=C\c1ccco1,21.9%,10.2%,0.5%,15.2%,26.5%,32%
O=CC(=O)c1ccc(Cl)cc1,1.9%,5.5%,8.4%,31.1%,-9.5%,14.8%
O=[S@@]1Nc2cc3ccccc3cc2S1,23.2%,-3.35%,17.6%,17.1%,-14.9%,39.2%
CC(C)(C)C(=O)CC(=O)C(C)(C)C,-3.9%,-9.5%,2.25%,-57.4%,-2.8%,-15.8%
CN(C)C(=O)Nc1cccc(OC(=O)NC2CC2)c1,4.4%,16.9%,26.9%,-8.35%,19.8%,-4.1%
Cn1nc(-c2ccccc2)c(C(=O)/C=C/c2ccc(F)cc2)c(N2CCCCC2)c1=O,2.55%,8.55%,-0.95%,28.2%,4.1%,10.2%
COc1c(OCC(O)CN2CCCCC2)c2c(C)coc2c2ccoc12 (configuration not stated),34.5%,18.6%,16.1%,9.25%,4.15%,23.1%
CCCCCCNC(=O)CCC(NC(=O)c1ccc(N(C)Cc2cnc3nc(N)nc(N)c3n2)cc1)C(=O)NCCCCCC (configuration not stated),18.2%,17.1%,19.1%,19.9%,25.4%,28.2%
CC1(c2cccc3c2C2(O)C=CC4(CCC32)OCCO4)OCCO1 (configuration not stated),-59.4%,-41.2%,-55.8%,-27.6%,-61.1%,-26%
NNc1nc2ccccc2[nH]1,16.6%,-0.1%,-34.9%,-14.4%,8.9%,8.85%
CC1(C)OC2COC(CN(N=O)C(N)=O)C2O1 (configuration not stated),15.2%,-15.7%,-8.15%,-75%,-17.4%,5.75%
COc1ccc2nc(N(C)C)cc(N(C)C)c2c1,-10.6%,5.6%,-2.4%,-34.8%,4.6%,-5%
CCCCCCCCCCOC(=O)C(C)O (configuration not stated),8.4%,2.95%,5.35%,5.55%,-16.3%,-4.75%
CCN(CC)CC(O)C=O (configuration not stated),10.6%,-6.7%,-3.85%,3.85%,-9.5%,6.7%
O=C(Nc1ccc(Br)cc1C(F)(F)F)C(F)(F)F,6%,-5.7%,-2.15%,-28.9%,1.9%,-16.2%

Compound,growth inhibition [1],growth inhibition [2],growth inhibition [3],growth inhibition [4],growth inhibition [5],growth inhibition [6]
O=C(NC(O)(C(F)(F)F)C(F)(F)F)c1ccccc1,-5.35%,6.85%,10.7%,0.9%,-7.05%,-6.95%
O=C1OC(/C=C/c2ccccc2)C(=O)C1=O (configuration not stated),-4%,-4.55%,-3.9%,25.4%,-9.75%,-9.95%
NC(=O)NC(=O)/C=C/C(=O)O,3.75%,-12.9%,-4.15%,-12.4%,9.7%,-3.2%
Cc1cccc(Oc2ccc(C(F)(F)F)cc2[N+](=O)[O-])c1C,-32.2%,-2.15%,2.55%,-45.4%,45.3%,-15.2%
COc1ccc(OCC(=O)N2CCCCC2)cc1,-2.95%,-11.6%,0%,-40.2%,13.2%,-1.65%
O=C(O)c1cc(C(=O)O)nc(C(=O)O)c1,-23.9%,-12.1%,-16.1%,-29.9%,5.7%,-0.6%
Cc1ccc(S(=O)(=O)c2c(N)c3nccn3c3nc4ccccc4nc23)cc1,-52.2%,-68.2%,-77.5%,-38.8%,-62.1%,-88.8%
COC(=O)N1N=C(c2ccccc2)C(C(=O)OC)(C(=O)OC)c2ccccc21,45.7%,11.9%,24.6%,16.6%,20.2%,36.8%
CC1CCCC(C)N1 (configuration not stated),2.5%,-9.05%,-1.75%,-1.95%,1.5%,10.8%
S=C(Nc1ccc(I)cc1)SCc1ccc2c(c1)OCO2,32.5%,14.4%,25.5%,32.2%,-3.65%,23.8%
C1=Nc2ccccc2/C1=C/c1c[nH]c2ccccc12,11.2%,-10.1%,5.2%,17.9%,1.05%,17.9%
CN(C)C1C(=O)C(C(=O)NCN2CCCC2)=C(O)C2(O)C(=O)C3=C(O)c4c(O)cccc4C(C)(O)C3CC12 (configuration not stated),2.75%,-4.7%,-10.2%,-27.9%,-26.9%,21.4%
CN1CCCCC1C(O)CO (configuration not stated),11.4%,-5.7%,-8.05%,-47.4%,-3.2%,-27.1%
O=C1CCCc2cc3c(cc21)CC1(Cc2ccccc2C1)C3,-12.2%,-27.8%,9.4%,-6.4%,36.9%,-14.7%
Cc1cccc(C)c1NC(=O)C(=O)C(C(=O)c1ccccc1-c1ccccc1)C1OC(=O)c2ccccc21 (configuration not stated),26.6%,15.4%,12.2%,-29.6%,2.2%,23.6%
CCN(CC)Cc1cc(OC(=O)c2cc(OC)c(OC)c(OC)c2)cc(C(=O)OC)c1,3.2%,3.7%,-19.1%,-32%,8.5%,-10.3%
COC(O)C(=O)c1c2c(cc3c1CCC3)CCC2 (configuration not stated),29.1%,45.8%,39.3%,12.3%,21.1%,21%
C[n+]1c2ccccc2c(CNC(CCC(N)=O)C(=O)O)c2ccccc21 (configuration not stated),83.3% (active),87.4% (active),80.6% (active),61.8%,73.3% (active),87.8% (active)
COc1cc2cnc(-c3ccncc3)c(N)c2cc1OC,-0.75%,8.4%,-11.6%,24.6%,7.8%,7.65%
CCOC(=O)C(=O)Nc1ccccc1,43.8%,-1.4%,21%,-21.1%,-4.15%,18.8%
COC(=O)c1cnc2nc(N3CCOCC3)[nH]n2c1=O,8.3%,-0.3%,-1.25%,4.1%,-4.7%,-10.5%
